Assay results: PubChem BioAssay (NCATS)
Values joined by “and” are separate entries in the source; they are usually repeats but may differ in a detail not shown here. Identical values can stand only once. Inconclusive results are not listed. Active and inactive are the calls of the source. The call rests on the fitted dose curve; in most records, active means well fitted curve in the direction sought with a large enough effect; inconclusive means small, poorly fitted or top-dose-only effect, or another doubt; inactive means no such curve, though single readings can be large; an effect the other way counts as inactive or inconclusive.

How the values were obtained:
[1] = qHTS for Activators of Parkin Expression: LOPAC Validation Assay (FLuc Reporter) (AID 720573)
Procedure, shortened: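 Cells seeded, 24 h; compounds pinned, 7-pt dose response; 24 h at 37 C/5% CO2; volume reduced; FLuc reagent 10 min RT; luminescence read. Normalization: DMSO = 0, positive control = 100%.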

[2] = molecular target: T1, Hexokinase-4 (Homo sapiens) + Glucokinase regulatory protein (Homo sapiens) (UniProt P35557+Q14397); assay: qHTS assay for inhibitors of recombinant human GCK-GKRP interaction: Diaphorase-coupled assay (AID 743205)
T1 sequence (P35557 whole entry, looked up): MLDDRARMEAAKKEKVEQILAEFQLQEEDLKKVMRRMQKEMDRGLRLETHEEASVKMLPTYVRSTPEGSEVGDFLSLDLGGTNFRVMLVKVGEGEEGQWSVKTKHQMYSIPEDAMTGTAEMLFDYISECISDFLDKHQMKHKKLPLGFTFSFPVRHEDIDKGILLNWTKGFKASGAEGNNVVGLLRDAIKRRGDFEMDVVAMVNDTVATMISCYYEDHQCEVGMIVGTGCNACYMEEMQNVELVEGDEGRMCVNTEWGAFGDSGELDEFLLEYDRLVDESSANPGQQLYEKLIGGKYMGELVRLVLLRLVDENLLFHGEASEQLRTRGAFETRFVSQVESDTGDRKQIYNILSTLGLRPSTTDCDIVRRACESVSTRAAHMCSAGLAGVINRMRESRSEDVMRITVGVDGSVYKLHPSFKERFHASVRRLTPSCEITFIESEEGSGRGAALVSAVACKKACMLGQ
T1 sequence (Q14397 whole entry, looked up): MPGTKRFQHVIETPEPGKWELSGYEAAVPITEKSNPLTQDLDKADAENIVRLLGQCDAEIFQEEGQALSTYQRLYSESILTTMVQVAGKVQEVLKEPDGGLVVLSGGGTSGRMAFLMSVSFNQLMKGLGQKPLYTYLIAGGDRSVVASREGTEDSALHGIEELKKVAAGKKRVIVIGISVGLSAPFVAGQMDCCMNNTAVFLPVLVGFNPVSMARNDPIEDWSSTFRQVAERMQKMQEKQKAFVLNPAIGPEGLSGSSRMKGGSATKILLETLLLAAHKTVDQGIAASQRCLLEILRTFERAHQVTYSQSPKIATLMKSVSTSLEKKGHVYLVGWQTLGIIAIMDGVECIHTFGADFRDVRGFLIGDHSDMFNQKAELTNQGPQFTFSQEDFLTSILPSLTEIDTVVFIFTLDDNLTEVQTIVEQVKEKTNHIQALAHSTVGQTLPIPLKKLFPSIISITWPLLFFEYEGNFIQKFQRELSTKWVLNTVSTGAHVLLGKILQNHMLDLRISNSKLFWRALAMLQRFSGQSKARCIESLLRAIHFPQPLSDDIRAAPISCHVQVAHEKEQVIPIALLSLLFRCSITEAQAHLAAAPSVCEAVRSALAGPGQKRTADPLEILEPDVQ
Procedure, shortened: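 25 mM Hepes pH 7.6, 5 mM glucose, 0.4 mM ATP, 4 U/ml G6PDH; 10 nM each GST-GCK/FLAG-GKRP. Kinetic fluorescence read, 1/min × 30 min. Normalized: DMSO ± enzyme = max/min.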

[3] = molecular target: T1, Hexokinase-4 (Homo sapiens) + Glucokinase regulatory protein (Homo sapiens); assay: qHTS assay for inhibitors of recombinant human GCK-GKRP interaction: ADP-Glo assay (AID 743206);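 further: plate controls were DMSO plus enzyme for no effect and no enzyme for full effect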
Procedure, shortened: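 Pin-transferred compounds meet a 15 nM GST-GCK/15 nM FLAG-GKRP/2 uM S6P mix (dispense concentrations). ATP is then added to 0.4 mM final with 5 mM glucose, and the reaction runs 60 min at room temperature. ADP is quantified luminescently.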

[4] = qHTS Assay for Identifying Gametocytocidal Compounds (AID 743244); further: potency means the concentration at half of the fitted maximal effect;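 on max response: on the % scale 0 is the no-effect control and ±100 the full control effect; actives lower the fluorescent signal which means gametocytes are killed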; settings: P. falciparum 3D7 stage III-V gametocytes, alamarBlue, 72 h; max response: stronger effect = lower value
Procedure, shortened: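 Using 20,000 stage III–V 3D7 gametocytes per well, compounds were incubated 72 h under 37 °C/5% CO2. Viability was then assessed by 24 h alamarBlue reduction, measured fluorometrically at 525/598 nm.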

[5] = molecular target: T1, Hexokinase-4 (Homo sapiens) + Glucokinase regulatory protein (Homo sapiens); assay: qHTS assay for inhibitors of recombinant human GCK-GKRP interaction: HTRF assay (AID 743207);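 further: 0% = DMSO with GCK present and -100% = DMSO wells lacking GCK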
Procedure, shortened: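 5 nM GST-GCK + 5 nM FLAG-GKRP + 2 uM S6P, pH 7.1 buffer (25 mM Hepes, 2 mM MgCl2, 25 mM KCl, 1 mM DTT, Tween/BSA); pin-transferred cpd; anti-FLAG XL665/anti-GST K; 60 min RT; HTRF.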

C=CC(N)CCC(=O)O (stereo not drawn)
inactive: Potency [1] | outcome [2] | Potency [3] | max response [4] -1.49% and -10.7%

O=C(O)CC1CC(c2ccccc2)=NO1 (stereo not drawn)
inactive: Potency [1] | outcome [2] | Potency [3] | Potency [5] | max response [4] -4.91%

CN(C)C(N)=NCCC[C@H](N)C(=O)O
inactive: Potency [1] | outcome [2] | Potency [3] | max response [4] -2.52%

NC(=S)c1ccc[n+]([C@@H]2O[C@@H](COP(=O)([O-])OP(=O)(O)OC[C@H]3O[C@@H](n4cnc5c(N)ncnc54)[C@H](OP(=O)(O)O)[C@@H]3O)C(O)C2O)c1 (stereo partly drawn)
inactive: Potency [1] | outcome [2] | Potency [3] | Potency [5] | max response [4] 5.56%

Cn1ncc(S(=O)(=O)Cc2ccccc2)c(Br)c1=O
inactive: Potency [1] | outcome [2] | Potency [3] | Potency [5] | max response [4] 25.3%

O=C(O)[C@@H]1C[C@@H](C(=O)O)N1
inactive: Potency [1] | outcome [2] | Potency [3] | Potency [5] | max response [4] 6.85%

Cc1nc2sccn2c(=O)c1CCN1CCC(=C(c2ccccc2)c2ccc(F)cc2)CC1
inactive: Potency [1] | outcome [2] | Potency [3] | Potency [5] | max response [4] 35.1%

CSc1ccccc1N1CCN(CCCCCC(=O)NC2CCCc3ccccc32)CC1 (stereo not drawn)
inactive: Potency [1] | outcome [2] | Potency [3] | Potency [5] | max response [4] 6.9%

CC1CN(S(=O)(=O)c2cccc3cnccc23)CCN1 (stereo not drawn)
inactive: Potency [1] | outcome [2] | Potency [3] | Potency [5] | max response [4] 23.3%

O=[N+]([O-])c1ccc2c(c1)S(=O)(=O)C=C2
active: Potency [4] 1000 nM
inactive: Potency [1] | outcome [2] | Potency [3] | Potency [5]
